# Values joined by “and” are separate entries in the source; they are usually repeats but may differ in a detail not shown here. Identical values can stand only once. Counter-ions that a name gives are not always drawn. The campaign covered roughly 5,800 compounds. About 620 (11%) showed activity.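 The calls were made as follows: active = score above a cut-off or among the top three wells of a plate; in these data no inactive exceeds 0.85.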 Only a selection was taken, and actives are over-represented in it overall.
# Test system: primary human hepatic stellate cells (donor 1)
# Experiment: scaled lipid accumulation score (0 = DMSO-like, 1 = nortriptyline-like); higher = stronger HSC inactivation (lipid re-accumulation), active = hit call of the paper
# Settings: 48 h
# [1] = library stock concentration: 10 mM
# [2] = library stock concentration: 1 mM
# [3] = library stock concentration: 3.33 mM
# [4] = library stock concentration: 400 uM
# [5] = library stock concentration: 2 mM
compound,measurement,setting,value
Cc1nccnc1N1CCCCC1,scaled lipid accumulation score,[1],≤ 0 (inactive)
CCCCCC/C=C\CCCC(=O)CC(=O)N[C@H]1CCOC1=O [N-3-oxo-tetradec-7(Z)-enoyl-L-Homoserine lactone],scaled lipid accumulation score,[2],≤ 0 (inactive)
Cc1ccc(-c2c(-c3nn(C)c4ncnc(N5CC[C@H](N6CCCCC6)C5)c34)cnn2C)cc1,scaled lipid accumulation score,[3],≤ 0 (inactive)
same,scaled lipid accumulation score,[1],0.091 (inactive)
"CCCCCC(=O)CC[C@H]1[C@H](O)CC(=O)[C@@H]1CCCCCCC(=O)O [13,14-dihydro-15-keto Prostaglandin E1]",scaled lipid accumulation score,[2],≤ 0 (inactive)
Cc1cc(Nc2nc(N[C@@H](C)c3ccc(F)cc3)c(C#N)cc2F)n[nH]1,scaled lipid accumulation score,[4],≤ -0.005 (inactive)
same,scaled lipid accumulation score,[5],≤ -0.005 (inactive)
same,scaled lipid accumulation score,[3],≤ 0 (inactive)
same,scaled lipid accumulation score,[1],0.387 (inactive) and 0.197 (inactive)
O=S(=O)(NO)c1ccccc1 [Piloty's Acid],scaled lipid accumulation score,[2],≤ 0 (inactive)
Cn1cnc2cc3c(Nc4cccc(Br)c4)ncnc3cc21,scaled lipid accumulation score,[3],0.044 (inactive)
CCCCCC=CCC=CCCCCCCCC(=O)OC(CO)CO [2-Linoleoyl Glycerol],scaled lipid accumulation score,[2],0.053 (inactive)
C[C@@H]1C[C@H]2O[C@@H]2/C=C\C=C\C(=O)Cc2c(Cl)c(O)cc(O)c2C(=O)O1 [Radicicol],scaled lipid accumulation score,[2],0.383 (inactive)
O=C(O)CCC/C=C\C[C@@H]1[C@@H](CCC(=O)CCc2ccccc2)[C@H](O)C[C@@H]1O [15-keto Latanoprost (free acid)],scaled lipid accumulation score,[2],≤ 0 (inactive)
CCCCC(CC)CN1CN(CC(CC)CCCC)CC(C)(N)C1 (centres undefined) [Hexetidine],scaled lipid accumulation score,,≤ 0 (inactive)
same,scaled lipid accumulation score,[1],0.342 (inactive)
CCCCC(CC)CN1CCC(n2cc(CNC)nn2)CC1 (centres undefined),scaled lipid accumulation score,[1],0.988 (active)
CNCc1cn(C2CCN(CCC(C)CC(C)(C)C)CC2)nn1 (centres undefined),scaled lipid accumulation score,[1],1.05 (active)
CCCCc1ccc(N=CNO)c(C)c1,scaled lipid accumulation score,[2],0.03 (inactive)
CC(O)(CC(=O)O)CC(=O)O,scaled lipid accumulation score,[1],0.023 (inactive)
CC1(C)[C@H]2CC[C@@]1(C)C(=O)C2 [1r-camphor],scaled lipid accumulation score,[1],≤ 0 (inactive)
O=C(O)[C@H](O)c1ccccc1 [R-(-)-Mandelic Acid],scaled lipid accumulation score,[2],0.02 (inactive)
CSC(=N)NCCC[C@H](N)C(=O)O [S-Methyl-L-thiocitrulline acetate],scaled lipid accumulation score,[1],≤ -0.02 (inactive)
O=C(Nc1ncc(SCCN2CCCC2)s1)[C@]1(c2ccc(S(=O)(=O)C3CC3)cc2)C[C@H]1C1CCCCC1,scaled lipid accumulation score,[1],0.143 (inactive)
O=C(Nc1ncc(SCCN2CCCC2)s1)[C@]1(c2ccc(S(=O)(=O)C3CC3)cc2)C[C@@H]1C1CCCCC1,scaled lipid accumulation score,[3],1.12 (active)
Cn1cccc1/C=C1\C(=O)NC(=O)c2ccccc21,scaled lipid accumulation score,[1],0.017 (inactive)
O=C(Nc1ccccc1)N[C@@H]1C[C@@H](C(=O)O)Nc2cc(Cl)cc(Cl)c21,scaled lipid accumulation score,[1],≤ 0 (inactive)
CC(N)(C(=O)O)c1ccc(C(=O)O)cc1 (centres undefined),scaled lipid accumulation score,[1],0.151 (inactive)
NC(=O)c1c(NC(=O)C2CC2)sc2c1CCCC2,scaled lipid accumulation score,library stock concentration: 80 uM,≤ -0.001 (inactive)
same,scaled lipid accumulation score,[4],≤ -0.001 (inactive)
same,scaled lipid accumulation score,[5],≤ -0.001 (inactive)
same,scaled lipid accumulation score,[1],0.118 (inactive)
"CCN(CC)C(=O)c1ccc(Nc2nc(OCC3CCCCC3)c3[nH]cnc3n2)cc1 [Cdk2 Inhibitor IV, NU6140]",scaled lipid accumulation score,[3],≤ 0 (inactive)
CC1OC2(CS1)CN1CCC2CC1 (centres undefined) [Cevimeline hydrochloride],scaled lipid accumulation score,[1],≤ 0 (inactive)

# Reference: the supplement of paper PMC9135407
